About 7,900 targets were measured; listed, in parts, are those with a hit and a random draw of the rest. About 0.6% of all pairs of compound and target were hits.
What was measured:
Test in all cases: log2 fold change, soluble protein after heating vs DMSO (PISA); higher = thermal stabilisation; K562 cells, 10 uM, 30 min; active = over 0.2 and 3.5 SD of the protein, either way, in both replicates (recomputed)
[1] = compound: CC[C@@H]1C(=O)N(C)c2cnc(Nc3ccc(C(=O)NC4CCN(C)CC4)cc3OC)nc2N1C1CCCC1
Outline: (§1)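 Thermal stability values are relative to control samples and come from duplicates. They are expressed as log2 fold changes. For measurement, K562 cells (2×10^6 cells/mL) received 10 μM compound for 30 min, and aliquots were heated for 3 min over 48°C-58°C, pooled, and extracted at 4°C in PBS with 0.5% NP-40. Soluble protein, the supernatant after 21,000xg for 90 min, was quantified by TMTpro 16plex LC-MS/MS with equalised channel sums.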

volasertib = compound: CC[C@@H]1C(=O)N(C)c2cnc(Nc3ccc(C(=O)N[C@H]4CC[C@H](N5CCN(CC6CC6)CC5)CC4)cc3OC)nc2N1C(C)C [volasertib]
Outline: as §1

[2] = compound: CC[C@H](C)N1C=C(C2=C(C=C(C=C21)C3=CN=C(C=C3)N4CCNCC4)C(=O)NCC5=C(C=C(NC5=O)C)C)C
Outline: as §1

epoxomicin = compound: CC[C@H](C)[C@@H](C(=O)N[C@@H]([C@@H](C)O)C(=O)N[C@@H](CC(C)C)C(=O)[C@]1(CO1)C)NC(=O)[C@H]([C@@H](C)CC)N(C)C(=O)C [epoxomicin]
Outline: as §1

[3] = compound: CCn1c(C(=O)N(C2CC2)C2CC2)cc2c3c(ncn3C)c(Nc3cc(C)n(C)n3)nc21
Outline: as §1

[4] = compound: CCn1cc(-c2ccnc3[nH]c(-c4cccc(CN(C)C)c4)cc23)c(-c2ccc(NC(=O)N(C)C)cc2)n1
Outline: as §1

[5] = compound: CN(C)CC(=O)Nc1ccc2[nH]c(=O)c3ccccc3c2c1
Outline: as §1

rosiglitazone = compound: CN(CCOC1=CC=C(C=C1)C[C@H]2C(=O)NC(=O)S2)C3=CC=CC=N3 (racemic) [rosiglitazone]
Outline: as §1

[6] = compound: CN1C2=C(C3=C1C(=O)N(N=C3)CC4=CC(=CC=C4)N)SC(=C2)S(=O)C
Outline: as §1

[7] = compound: CN1CCC(CNc2ccc3ncc(-c4cccc(OC(F)(F)F)c4)n3n2)CC1
Outline: as §1

saracatinib = compound: CN1CCN(CCOc2cc(OC3CCOCC3)c3c(Nc4c(Cl)ccc5c4OCO5)ncnc3c2)CC1 [saracatinib]
Outline: as §1

sotrastaurin = compound: CN1CCN(c2nc(C3=C(c4c[nH]c5ccccc45)C(=O)NC3=O)c3ccccc3n2)CC1 [sotrastaurin]
Outline: as §1

alvocidib = compound: CN1CC[C@H](c2c(O)cc(O)c3c(=O)cc(-c4ccccc4Cl)oc23)[C@H](O)C1 [alvocidib]
Outline: as §1

Tubastatin A = compound: CN1CCc2c(c3ccccc3n2Cc2ccc(C(=O)NO)cc2)C1 [Tubastatin A]
Outline: as §1

[8] = compound: CNC(=O)C1=CC=CC=C1NC2=NC(=NC=C2Cl)NC3=C(C=C(C=C3)N4CCOCC4)OC
Outline: as §1

defactinib = compound: CNC(=O)c1ccc(Nc2ncc(C(F)(F)F)c(NCc3nccnc3N(C)S(C)(=O)=O)n2)cc1 [defactinib]
Outline: as §1

rucaparib = compound: CNCc1ccc(-c2[nH]c3cc(F)cc4c3c2CCNC4=O)cc1 [rucaparib]
Outline: as §1

[9] = compound: CNc1nc(-c2ccc3c(N)n[nH]c3c2)cc(N2C[C@@H](C(=O)NC3CCCCC3)CC[C@H]2C)n1
Outline: as §1

encorafenib = compound: COC(=O)N[C@@H](C)CNc1nccc(-c2cn(C(C)C)nc2-c2cc(Cl)cc(NS(C)(=O)=O)c2F)n1 [encorafenib]
Outline: as §1

[10] = compound: COC(=O)[C@H](CCSC)NC(=O)C1=C(C=C(C=C1)NC[C@H](CS)N)C2=CC=CC=C2
Outline: as §1

Measured: log2 fold change

PSMC4 (UniProt P43686)
active: epoxomicin -0.379
inactive: [1] 0.033 | volasertib 0.2 | [2] -0.021 | [3] -0.02 | [4] 0.086 | [5] -0.033 | rosiglitazone -0.021 | [6] 0.033 | [7] 0.06 | saracatinib -0.041 | sotrastaurin -0.011 | alvocidib 0.047 | Tubastatin A -0.026 | [8] -0.032 | defactinib 0.074 | rucaparib 0.039 | [9] 0.037 | encorafenib 0.019 | [10] 0.005

PIK3CD (UniProt O00329)
inactive: [1] -0.069 | volasertib -0.036 | epoxomicin -0.076 | [3] -0.229 | [5] -0.059 | rosiglitazone 0.288 | [6] 0 | saracatinib -0.124 | sotrastaurin -0.106 | alvocidib 0.055 | Tubastatin A 0.003 | [8] 0.08 | defactinib -0.218 | rucaparib 0.182 | [9] 0.089 | encorafenib -0.019 | [10] -0.062

PPP1CA (UniProt P62136)
inactive: [1] -0.014 | volasertib -0.061 | [2] 0.003 | epoxomicin 0.02 | [3] 0.011 | [4] -0.041 | [5] -0.033 | rosiglitazone 0.015 | [6] -0.077 | [7] 0.011 | saracatinib 0.036 | sotrastaurin -0.03 | alvocidib -0.027 | Tubastatin A -0.024 | [8] -0.009 | defactinib -0.033 | rucaparib -0.008 | [9] -0.028 | encorafenib -0.009 | [10] 0.018

POGZ (UniProt Q7Z3K3)
inactive: [1] -0.077 | volasertib -0.293 | epoxomicin 0.08 | [3] -0.088 | [4] -0.192 | [5] 0.07 | [6] 0.006 | [7] 0.063 | saracatinib -0.134 | sotrastaurin -0.186 | alvocidib -0.065 | Tubastatin A -0.071 | [8] 0.056 | defactinib -0.162 | rucaparib 0.196 | [9] 0.136 | encorafenib -0.02 | [10] -0.043

PHLDB1 isoform 2 (UniProt Q86UU1)
Chain of UniProt Q86UU1 (Q86UU1 whole entry, looked up): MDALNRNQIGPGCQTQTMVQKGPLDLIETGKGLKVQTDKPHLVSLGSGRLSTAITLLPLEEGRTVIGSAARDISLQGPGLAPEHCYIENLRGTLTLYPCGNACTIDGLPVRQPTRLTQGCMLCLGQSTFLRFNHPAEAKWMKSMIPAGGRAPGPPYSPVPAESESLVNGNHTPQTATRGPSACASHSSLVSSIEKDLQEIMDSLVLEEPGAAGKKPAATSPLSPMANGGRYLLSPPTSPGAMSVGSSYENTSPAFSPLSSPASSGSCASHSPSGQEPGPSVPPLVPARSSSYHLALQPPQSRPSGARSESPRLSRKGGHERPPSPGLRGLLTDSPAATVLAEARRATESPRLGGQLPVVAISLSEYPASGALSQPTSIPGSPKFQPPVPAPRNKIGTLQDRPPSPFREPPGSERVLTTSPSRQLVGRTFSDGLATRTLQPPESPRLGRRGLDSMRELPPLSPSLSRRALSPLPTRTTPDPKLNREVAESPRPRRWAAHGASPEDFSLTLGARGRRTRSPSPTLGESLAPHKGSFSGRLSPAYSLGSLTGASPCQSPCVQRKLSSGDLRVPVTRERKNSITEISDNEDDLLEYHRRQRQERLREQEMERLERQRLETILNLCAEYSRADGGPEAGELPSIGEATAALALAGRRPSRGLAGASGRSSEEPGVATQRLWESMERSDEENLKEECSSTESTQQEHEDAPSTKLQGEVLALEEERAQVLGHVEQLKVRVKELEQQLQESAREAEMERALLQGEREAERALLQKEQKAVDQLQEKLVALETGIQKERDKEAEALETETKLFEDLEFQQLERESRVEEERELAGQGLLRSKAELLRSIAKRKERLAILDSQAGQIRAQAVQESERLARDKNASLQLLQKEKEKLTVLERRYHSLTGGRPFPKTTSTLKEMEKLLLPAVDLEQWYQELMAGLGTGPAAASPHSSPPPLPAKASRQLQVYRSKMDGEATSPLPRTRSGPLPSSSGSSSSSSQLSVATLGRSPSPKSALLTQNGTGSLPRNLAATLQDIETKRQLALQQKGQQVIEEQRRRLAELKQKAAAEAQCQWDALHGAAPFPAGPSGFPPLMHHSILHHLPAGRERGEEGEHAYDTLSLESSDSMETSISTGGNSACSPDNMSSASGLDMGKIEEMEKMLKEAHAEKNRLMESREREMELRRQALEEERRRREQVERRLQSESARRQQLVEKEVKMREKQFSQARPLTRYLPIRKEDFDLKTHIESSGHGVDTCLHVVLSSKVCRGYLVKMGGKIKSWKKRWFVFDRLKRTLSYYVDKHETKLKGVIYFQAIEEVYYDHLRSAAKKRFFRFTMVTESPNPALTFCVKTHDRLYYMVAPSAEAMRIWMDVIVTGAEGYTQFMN
active: [7] -0.585
inactive: [1] -0.03 | volasertib -0.222 | [2] -0.06 | epoxomicin 0.061 | [3] -0.02 | [4] -0.04 | [5] -0.034 | rosiglitazone 0.055 | [6] -0.022 | saracatinib -0.02 | alvocidib -0.353 | Tubastatin A -0.023 | [8] -0.164 | defactinib -0.035 | rucaparib 0.011 | [9] 0.066 | encorafenib 0.089 | [10] -0.001

PHRF1 (UniProt Q9P1Y6)
Chain of UniProt Q9P1Y6 (Q9P1Y6 whole entry, looked up): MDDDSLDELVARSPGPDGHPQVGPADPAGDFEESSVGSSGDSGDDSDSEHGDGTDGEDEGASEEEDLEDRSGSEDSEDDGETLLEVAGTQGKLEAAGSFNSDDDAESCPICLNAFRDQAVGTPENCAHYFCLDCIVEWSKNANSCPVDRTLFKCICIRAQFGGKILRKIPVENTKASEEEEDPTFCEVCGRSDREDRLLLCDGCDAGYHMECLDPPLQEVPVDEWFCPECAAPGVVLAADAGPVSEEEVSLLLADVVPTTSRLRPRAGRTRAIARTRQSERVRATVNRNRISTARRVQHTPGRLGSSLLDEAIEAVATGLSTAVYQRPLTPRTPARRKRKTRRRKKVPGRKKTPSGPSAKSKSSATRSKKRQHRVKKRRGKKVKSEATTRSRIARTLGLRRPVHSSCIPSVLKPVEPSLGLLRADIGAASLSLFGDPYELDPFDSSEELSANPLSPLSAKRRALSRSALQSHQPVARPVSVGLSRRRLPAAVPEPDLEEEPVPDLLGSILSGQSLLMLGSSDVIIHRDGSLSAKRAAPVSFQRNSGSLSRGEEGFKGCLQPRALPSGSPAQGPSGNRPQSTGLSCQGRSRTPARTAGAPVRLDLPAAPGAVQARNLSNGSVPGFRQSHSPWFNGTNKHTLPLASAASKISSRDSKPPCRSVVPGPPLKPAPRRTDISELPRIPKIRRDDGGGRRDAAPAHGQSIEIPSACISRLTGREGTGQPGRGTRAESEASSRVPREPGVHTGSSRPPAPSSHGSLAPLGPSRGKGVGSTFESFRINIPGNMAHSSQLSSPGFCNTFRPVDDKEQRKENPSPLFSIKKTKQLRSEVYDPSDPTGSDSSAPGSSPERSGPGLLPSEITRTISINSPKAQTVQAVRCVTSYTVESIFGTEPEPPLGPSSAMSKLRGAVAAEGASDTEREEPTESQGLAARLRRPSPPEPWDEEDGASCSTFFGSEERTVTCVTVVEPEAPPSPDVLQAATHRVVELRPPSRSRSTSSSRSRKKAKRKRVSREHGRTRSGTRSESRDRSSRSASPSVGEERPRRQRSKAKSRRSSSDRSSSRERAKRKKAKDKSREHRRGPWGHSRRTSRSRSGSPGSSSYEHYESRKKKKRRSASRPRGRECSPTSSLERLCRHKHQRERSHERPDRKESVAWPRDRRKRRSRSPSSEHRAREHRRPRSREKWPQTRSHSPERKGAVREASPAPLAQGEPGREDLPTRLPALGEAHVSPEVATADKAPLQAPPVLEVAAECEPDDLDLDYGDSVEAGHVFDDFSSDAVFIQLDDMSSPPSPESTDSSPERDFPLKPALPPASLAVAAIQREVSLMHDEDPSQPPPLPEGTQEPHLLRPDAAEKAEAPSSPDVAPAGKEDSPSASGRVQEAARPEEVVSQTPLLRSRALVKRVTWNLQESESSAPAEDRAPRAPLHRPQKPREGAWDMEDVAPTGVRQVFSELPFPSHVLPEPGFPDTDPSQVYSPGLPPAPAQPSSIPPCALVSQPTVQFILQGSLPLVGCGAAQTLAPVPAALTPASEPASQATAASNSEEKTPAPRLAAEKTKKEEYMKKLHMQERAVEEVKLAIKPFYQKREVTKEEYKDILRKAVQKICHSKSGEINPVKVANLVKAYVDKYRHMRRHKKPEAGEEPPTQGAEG
inactive: volasertib 0.373 | [3] 0.035 | [8] -0.022

PSMA3 (UniProt G3V4X5)
inactive: volasertib 0.139 | [5] 0.084 | rosiglitazone 0.122 | defactinib 0.061 | [10] -0.208

PSMD8 (UniProt K7ERW6)
inactive: [5] 0.027 | Tubastatin A 0.235 | defactinib 0.011 | [10] 0.066

PDE4DIP (UniProt E9PS60)
inactive: [1] 0.047 | [3] -0.072 | [5] 0.095 | alvocidib 0.095 | [8] -0.196 | defactinib 0.095 | rucaparib 0.172 | encorafenib 0.125 | [10] 0.032

PMVK (UniProt Q15126)
Chain of UniProt Q15126 (Q15126 whole entry, looked up): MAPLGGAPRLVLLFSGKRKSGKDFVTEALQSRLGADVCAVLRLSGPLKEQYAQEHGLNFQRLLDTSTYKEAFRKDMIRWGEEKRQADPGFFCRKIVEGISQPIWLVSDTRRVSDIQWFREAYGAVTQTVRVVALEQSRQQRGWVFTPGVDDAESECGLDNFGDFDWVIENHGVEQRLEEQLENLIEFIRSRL
inactive: [2] 0.069 | epoxomicin 0.003 | [3] 0.028 | [4] 0.142 | [5] 0.018 | rosiglitazone 0.067 | [6] 0.036 | [7] 0.057 | saracatinib -0.021 | sotrastaurin -0.003 | alvocidib -0.032 | Tubastatin A 0.229 | [8] -0.051 | defactinib 0.02 | [9] -0.039 | [10] -0.368

PMS2CL (UniProt Q68D20)
inactive: [2] -0.126 | epoxomicin 0.126

PRKD2 isoform 3 (UniProt Q9BZL6)
inactive: [2] 0.149 | epoxomicin 0.049 | [3] 0.005 | [4] -0.089 | [5] 0.042 | rosiglitazone 0.144 | [6] 0.056 | [7] -0.316 | saracatinib -0.031 | sotrastaurin -0.273 | alvocidib 0.034 | Tubastatin A 0 | [8] -0.242 | defactinib -0.004 | [9] -0.075 | [10] -0.024
active: volasertib -0.674

PDE6D (UniProt O43924)
Chain of UniProt O43924 (O43924 whole entry, looked up): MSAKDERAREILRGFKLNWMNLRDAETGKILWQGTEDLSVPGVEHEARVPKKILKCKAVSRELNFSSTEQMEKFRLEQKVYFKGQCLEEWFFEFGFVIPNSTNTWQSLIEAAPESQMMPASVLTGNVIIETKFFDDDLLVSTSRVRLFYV
inactive: [2] -0.179 | epoxomicin 0.105 | [3] 0.26 | [4] -0.29 | [5] 0.05 | rosiglitazone -0.054 | [6] -0.096 | [7] 0.061 | saracatinib -0.074 | sotrastaurin 0.035 | alvocidib -0.051 | Tubastatin A 0.029 | [8] -0.102 | defactinib -0.043 | [9] 0.119 | [10] 0.068

PSMC1 (UniProt G3V4X1)
inactive: volasertib 0.141 | [2] -0.01 | [3] -0.135 | [4] 0.108 | [7] -0.282 | alvocidib 0.031 | [8] -0.011

PSMC3 (UniProt E9PLG2)
inactive: epoxomicin -0.273 | [5] -0.238 | rosiglitazone 0.043 | [6] 0.046 | saracatinib -0.197 | sotrastaurin 0.081 | Tubastatin A 0.079 | defactinib 0.172 | [9] -0.252 | [10] -0.026

PCF11 (UniProt O94913)
Chain of UniProt O94913 (O94913 whole entry, looked up): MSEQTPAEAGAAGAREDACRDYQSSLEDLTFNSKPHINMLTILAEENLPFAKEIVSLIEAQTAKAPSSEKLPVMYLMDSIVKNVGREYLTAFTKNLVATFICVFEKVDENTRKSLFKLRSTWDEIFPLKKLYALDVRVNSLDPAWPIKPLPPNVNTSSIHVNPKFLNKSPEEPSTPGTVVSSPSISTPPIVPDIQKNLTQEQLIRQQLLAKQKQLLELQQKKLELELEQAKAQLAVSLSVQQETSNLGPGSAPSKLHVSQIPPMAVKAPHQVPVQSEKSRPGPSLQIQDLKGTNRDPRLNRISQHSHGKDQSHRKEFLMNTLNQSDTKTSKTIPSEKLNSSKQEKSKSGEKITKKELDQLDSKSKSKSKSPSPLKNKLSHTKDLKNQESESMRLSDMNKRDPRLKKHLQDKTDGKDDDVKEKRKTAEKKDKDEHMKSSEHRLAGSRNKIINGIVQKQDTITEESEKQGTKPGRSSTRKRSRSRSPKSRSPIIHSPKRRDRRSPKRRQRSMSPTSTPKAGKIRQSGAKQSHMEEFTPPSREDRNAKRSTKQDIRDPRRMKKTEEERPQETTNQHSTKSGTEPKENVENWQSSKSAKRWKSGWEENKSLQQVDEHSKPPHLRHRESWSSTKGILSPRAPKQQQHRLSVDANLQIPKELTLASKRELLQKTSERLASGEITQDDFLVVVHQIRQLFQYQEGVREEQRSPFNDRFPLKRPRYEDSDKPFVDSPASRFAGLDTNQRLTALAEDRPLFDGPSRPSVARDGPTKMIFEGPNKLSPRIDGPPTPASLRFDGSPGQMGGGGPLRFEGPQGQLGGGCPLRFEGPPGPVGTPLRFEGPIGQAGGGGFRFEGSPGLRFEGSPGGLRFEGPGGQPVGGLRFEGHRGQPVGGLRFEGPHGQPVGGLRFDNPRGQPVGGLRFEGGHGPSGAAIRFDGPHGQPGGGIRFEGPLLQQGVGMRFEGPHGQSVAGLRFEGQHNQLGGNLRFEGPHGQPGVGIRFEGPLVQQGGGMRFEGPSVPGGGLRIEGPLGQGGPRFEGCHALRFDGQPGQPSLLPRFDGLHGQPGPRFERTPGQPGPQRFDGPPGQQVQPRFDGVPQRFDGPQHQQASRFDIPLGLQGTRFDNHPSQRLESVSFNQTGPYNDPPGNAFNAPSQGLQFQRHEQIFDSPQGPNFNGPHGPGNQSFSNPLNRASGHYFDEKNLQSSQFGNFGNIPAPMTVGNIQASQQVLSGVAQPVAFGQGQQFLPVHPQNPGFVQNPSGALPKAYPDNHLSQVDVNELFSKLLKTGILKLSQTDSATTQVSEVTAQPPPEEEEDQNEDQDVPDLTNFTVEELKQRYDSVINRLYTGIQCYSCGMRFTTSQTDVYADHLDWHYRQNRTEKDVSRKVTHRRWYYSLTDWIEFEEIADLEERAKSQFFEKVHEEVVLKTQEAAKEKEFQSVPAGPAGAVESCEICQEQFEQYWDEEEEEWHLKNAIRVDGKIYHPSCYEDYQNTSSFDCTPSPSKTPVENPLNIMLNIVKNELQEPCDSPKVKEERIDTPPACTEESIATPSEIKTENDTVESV
active: rucaparib -0.995
inactive: [1] -0.014 | volasertib -0.114 | [4] 0.038 | [5] -0.078 | rosiglitazone 0.314 | [7] -0.03 | alvocidib 0.027 | defactinib -0.059 | encorafenib -0.06 | [10] 0.095

PBX2 (UniProt P40425)
inactive: volasertib -0.251 | [2] 0.025 | epoxomicin 0.123 | [3] -0.03 | [4] -0.009 | [5] 0.023 | rosiglitazone 0.052 | [6] -0.056 | [7] 0.024 | saracatinib 0.082 | sotrastaurin -0.023 | alvocidib -0.141 | Tubastatin A -0.069 | [8] -0.022 | defactinib -0.36 | [9] -0.046 | [10] -0.044

PRKX (UniProt P51817)
inactive: [3] -0.019 | rosiglitazone 0.191 | [8] -0.139

PEX5 isoform 4 (UniProt P50542)
inactive: epoxomicin 0.2 | [3] 0.096 | [5] -0.017 | [6] 0.366 | saracatinib -0.425 | sotrastaurin -0.207 | alvocidib -0.088 | Tubastatin A 0.077 | [8] 0.178 | defactinib 0.006 | [9] 0.182 | [10] -0.097

PIM1 isoform 2 (UniProt P11309)
active: [7] 2.26
inactive: [4] -0.068

PTP4A3 (UniProt O75365)
Chain of UniProt O75365 (O75365 whole entry, looked up): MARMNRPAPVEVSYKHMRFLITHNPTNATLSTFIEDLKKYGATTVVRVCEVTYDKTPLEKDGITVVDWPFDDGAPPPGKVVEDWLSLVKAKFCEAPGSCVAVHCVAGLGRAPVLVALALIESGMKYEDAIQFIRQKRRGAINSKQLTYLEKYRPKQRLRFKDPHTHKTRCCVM
inactive: [5] 0.205 | rosiglitazone 0.045 | [10] -0.029
active: defactinib -1.14

PSMA3 (UniProt H0YJ03)
inactive: [1] 0.115 | volasertib 0.076 | [5] -0.04 | [6] 0.027 | saracatinib -0.185 | alvocidib 0.073 | Tubastatin A 0.314 | defactinib -0.023 | rucaparib 0.151 | [9] 0.067 | encorafenib -0.142 | [10] 0.087

PRG4 (UniProt Q92954)
inactive: [1] 0.073 | [2] -0.18 | epoxomicin -0.294 | [3] 0.053 | [4] 0.075 | [5] -0.239 | rosiglitazone 0.085 | [6] 0.015 | [7] -0.228 | saracatinib 0.008 | sotrastaurin 0.136 | alvocidib 0.007 | Tubastatin A 0.004 | [8] 0.14 | defactinib 0.055 | rucaparib -0.072 | [9] 0.031 | encorafenib 0.001 | [10] -0.109

PRR14L (UniProt Q5THK1)
inactive: volasertib 0.218 | [2] -0.088 | [4] 0.006 | [5] -0.134 | [7] 0.073 | alvocidib 0.016 | Tubastatin A 0.053 | defactinib 0.286 | [10] 0.125

Source: the supplement of paper PMC10849652
